Measured values reported in publication PMC5700166.

Target: T1, GST-Co-NF-kB (Capsaspora owczarzaki, UniProt F1ARL5 200-546)
T1 sequence: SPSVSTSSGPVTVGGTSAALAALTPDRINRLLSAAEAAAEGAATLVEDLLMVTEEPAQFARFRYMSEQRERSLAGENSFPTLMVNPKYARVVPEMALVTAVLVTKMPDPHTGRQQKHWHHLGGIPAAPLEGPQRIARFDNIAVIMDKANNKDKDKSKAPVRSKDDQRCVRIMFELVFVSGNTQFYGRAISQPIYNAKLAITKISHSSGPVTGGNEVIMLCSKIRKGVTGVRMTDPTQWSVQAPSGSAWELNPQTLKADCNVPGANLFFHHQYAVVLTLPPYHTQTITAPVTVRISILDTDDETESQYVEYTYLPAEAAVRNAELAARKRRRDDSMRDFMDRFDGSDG
Experiment: protein-binding microarray (PBM); PBM: ~300 nM protein, 6 mM HEPES pH 7.8, 80 mM KCl, 0.5 mM EDTA, 0.5 mM EGTA, 6% glycerol, 35 ng/ul poly-dIdC, 1% milk, 1 h, room temperature; Ap Aiptasia and Nv Nematostella (sea anemones) / Co Capsaspora / Aq Amphimedon (sponge) / Dm Drosophila / Hu human; RHD is the Rel homology domain; high values mean tight binding
Conditions: dsDNA, one strand shown

Sequence	binding signal [z-score]
CCGATTAACATCAAAGAGCCCCCTGATGTTAATCGGGTCTTGATTCGCTTGACGCTGCTG	1.68
CCGATTAACATCAGAAATGCCCCTGATGTTAATCGGGTCTTGATTCGCTTGACGCTGCTG	1.98
CCGATTAACATCAAGGGGGATACTGATGTTAATCGGGTCTTGATTCGCTTGACGCTGCTG	4.72
CCGATTAACATCAAAAGCCCCCATGATGTTAATCGGGTCTTGATTCGCTTGACGCTGCTG	2.08
CCGATTAACATCAAACCACCCCCTGATGTTAATCGGGTCTTGATTCGCTTGACGCTGCTG	3.81
CCGATTAACATCAGCCCCGGTGTTGATGTTAATCGGGTCTTGATTCGCTTGACGCTGCTG	1.61
CCGATTAACATCAATTCCCCCCGTGATGTTAATCGGGTCTTGATTCGCTTGACGCTGCTG	8.8
CCGATTAACATCAGGGGTAGAACTGATGTTAATCGGGTCTTGATTCGCTTGACGCTGCTG	5.07
CCGATTAACATCACCCGGGTAAATGATGTTAATCGGGTCTTGATTCGCTTGACGCTGCTG	2.41
CCGATTAACATCACCCTCGAGGGTGATGTTAATCGGGTCTTGATTCGCTTGACGCTGCTG	1.1
CCGATTAACATCAATCCACCCCCTGATGTTAATCGGGTCTTGATTCGCTTGACGCTGCTG	4.65
CCGATTAACATCAGGGAAACTTATGATGTTAATCGGGTCTTGATTCGCTTGACGCTGCTG	5.54
CCGATTAACATCAGGAAATACCCTGATGTTAATCGGGTCTTGATTCGCTTGACGCTGCTG	1.14
CCGATTAACATCAGGATATCCCCTGATGTTAATCGGGTCTTGATTCGCTTGACGCTGCTG	3.66
